PubChem BioAssay (Tox21)
Results filed as inconclusive are left out. The source made the active and inactive calls. Unless noted, calls come from the whole dose curve.

Assays:
[1] = Nuclear factor erythroid 2-related factor 2/antioxidant responsive element (Nrf2/ARE) small molecule agonists: luciferase reporter gene qHTS assay in human keratinocytes (AID 1919969); note: nearly all actives have a fitted effect of over 35% in size
[2] = molecular target: Gonadotropin-releasing hormone receptor (Homo sapiens) (UniProt P30968); assay: Human gonadotropin-releasing hormone receptor (GnRHR) small molecule agonists, calcium flux assay in GnRHR-HEK293 cells (AID 1920063); note: nearly all actives have a fitted effect of over 35% in size
Method in brief: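 We seeded human GnRHR-expressing HEK293 cells for 18 hours, loaded them with calcium dye for an hour at 37 C, added test compounds, and recorded fluorescence intensity kinetically for three minutes.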

[3] = G protein-coupled receptor (GPCR) small molecule agonists, calcium flux assay: HEK293 wild type cell line counter screen (AID 1920065)
Method in brief: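 Calcium-sensitive dye, loaded 1 h at 37 C into cells cultured 18 h, reports compound-evoked calcium release as fluorescence (Ex/Em 480/540), measured over 3 min. Agonist mode; 15-point titrations, triplicate.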

[4] = p53 small molecule agonists, cell-based qHTS assay with human liver microsomes (AID 1963577)
Method in brief: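 Compounds act here after metabolic activation: human liver microsomes and NADPH, both at 0.5 mg/mL final, were co-added to p53RE-bla cells. Incubation ran 16 h at 37 C, followed by LiveBLAzer detection.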

[5] = p53 small molecule agonists, cell-based qHTS assay with rat liver microsomes (AID 1963578)
Method in brief: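 Read-out is beta-lactamase reporter fluorescence (LiveBLAzer, 2 h, room temperature, dark) in p53RE-bla cells treated 16 h at 37 C with compound, rat liver microsomes and NADPH, both 0.5 mg/mL final.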

[6] = p53 small molecule agonists, cell-based qHTS assay with human liver microsomes: qHTS cell viability counter screen (AID 1963579); note: nearly all actives have a fitted effect of over 45% in size
Method in brief: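 Cells carrying the p53 response-element beta-lactamase reporter are treated for 16 h at 37 C with test compounds in the presence of human liver microsomes and NADPH (both 0.5 mg/mL final); ATP-based CellTiter-Glo luminescence then reports viability.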

[7] = p53 small molecule agonists, cell-based qHTS assay with rat liver microsomes: qHTS cell viability counter screen (AID 1963580); note: nearly all actives have a fitted effect of over 45% in size
Method in brief: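 p53RE-bla HCT-116 cells (4,000/well) rested 5 h at 37 C, then given Tox21 compounds in DMSO with rat liver microsomes (0.5 mg/mL final) plus NADPH (0.5 mg/mL final) for 16 h at 37 C. Viability read by CellTiter-Glo luminescence after 30 min at room temperature.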

[8] = p53 small molecule agonists, cell-based qHTS assay: qHTS cell viability counter screen (AID 1963581); note: nearly all actives have a fitted effect of over 45% in size
Method in brief: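 Following 5 h attachment, HCT-116 p53RE-bla cells took up compound for 16 h at 37 C; the reporter was read with B/G FRET substrate (2 h RT), and viability then via CellTiter-Glo ATP luminescence.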

[9] = p53 small molecule agonists, cell-based qHTS assay (AID 1963582; active = well fitted activation curve with a large enough effect in the signal ratio in the repeat runs, not every such curve was filed as active; the % refers to the signal ratio)
Method in brief: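 In this cell-based concentration-response screen, a p53 response element drives beta-lactamase; cells received DMSO-borne compounds after 5 h culture and were incubated a further 16 h before FRET substrate development.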

[10] = molecular target: Muscarinic acetylcholine receptor M1 (Homo sapiens) (UniProt P11229); assay: Cholinergic receptor muscarinic 1 (CHRM1) small molecule antagonists, cell-based qHTS assay (AID 1963588); note: nearly all actives have a fitted effect of over 40% in size
Method in brief: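 CHRM1-CHO calcium-flux assay, antagonist mode. Cells were seeded 18 h, dye-loaded 1 h at 37 C and given compound for 5 min at RT, then acetylcholine was added at 50nM. FDSS fluorescence was read 3 min; 15 concentrations, three runs.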

[11] = molecular target: Muscarinic acetylcholine receptor M1 (Homo sapiens) (UniProt P11229); assay: Cholinergic receptor muscarinic 1 (CHRM1) small molecule agonists, cell-based qHTS assay (AID 1963589); note: nearly all actives have a fitted effect of over 35% in size
Method in brief: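 Measures agonist-induced intracellular calcium rise. Stable human CHRM1 CHO line, 1 h dye load at 37 C, compounds from DMSO, kinetic fluorescence read.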

[12] = cAMP Responsive Elements (CRE) small molecule agonists, cell-based qHTS assay (AID 1963590)
Method in brief: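 A CRE-responsive beta-lactamase reporter in HEK 293T cells was used. Treatment ran 3 h at 37 C; detection used LiveBLAzer B/G FRET substrate for 2 h at room temperature.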

[13] = cAMP Responsive Elements (CRE) small molecule antagonists, cell-based qHTS assay (AID 1963591; active = well fitted inhibition curve with a large enough effect in the signal ratio in the repeat runs, not every such curve was filed as active; the % refers to the signal ratio)
Method in brief: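 HEK293T cells carrying a CRE-driven beta-lactamase reporter receive compound and NKH477 (0.25 uM final) for 3 h. Fluorescence from LiveBLAzer B/G FRET substrate is read after 2 h at room temperature.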

[14] = molecular target: Beta-2 adrenergic receptor (Homo sapiens) (UniProt P07550); assay: Adrenergic beta2 receptor (ADRB2) small molecule antagonists, cell-based qHTS assay (AID 1963592); note: series mostly up to about 92 µM; nearly all actives have a fitted effect of over 50% in size
Method in brief: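 Cells (CHO, stable ADRB2 overexpression) incubated 18-20hr at 37C; compounds added from DMSO; agonist mix (1nM isoproterenol, 100uM IBMX, 25uM Ro-20-1724) added; 0.5hr RT; d2-cAMP and anti-cAMP-cryptate added; 1hr RT; 665/615 nm read.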

[15] = molecular target: D(2) dopamine receptor (Homo sapiens) (UniProt P14416); assay: Dopamine D2 receptor (DRD2) small molecule agonists, cell-based qHTS assay (AID 1963594); note: nearly all actives have a fitted effect of over 35% in size
Method in brief: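 HEK293 cells stably expressing DRD2 were cultured 24 h at 37 C, then given Ro20-1724 (0.1 mM final) and compounds for 10 min at room temperature. NKH477 (200nM) was then added for 30 min. cAMP was read by HTRF.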

[16] = molecular target: D(2) dopamine receptor (Homo sapiens) (UniProt P14416); assay: Dopamine D2 receptor (DRD2) small molecule antagonists, cell-based qHTS assay (AID 1963595; active = well fitted inhibition curve with a large enough effect in the signal ratio in the repeat runs, with a control signal flat; the % refers to the signal ratio)
Method in brief: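 Readout: HTRF cAMP, cAMP-d2 competing with cellular cAMP for anti-cAMP cryptate, read after 1 h. Cells: DRD2-HEK293. Conditions: 0.1 mM Ro20-1724, 12 nM quinpirole, 200 nM NKH477, 30 min RT.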

[17] = molecular target: KiSS-1 receptor (Homo sapiens) (UniProt Q969F8); assay: Human kisspeptin (KISS1R) small molecule agonists, calcium flux assay in KISS1R-HEK293 cells (AID 1920064; active = well fitted activation curve with a large enough effect in the repeat runs)
Method in brief: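 Kinetic calcium assay, 1 s sampling over 3 min at Ex/Em 480/540, in HEK293 cells engineered with human KISS1R; compounds delivered in DMSO after 1 h dye loading.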

[18] = molecular target: 5-hydroxytryptamine receptor 2A (Homo sapiens) (UniProt P28223); assay: 5-hydroxytryptamine receptor 2A (HTR2A) small molecule antagonists, cell-based qHTS assay (AID 1963586); note: nearly all actives have a fitted effect of over 45% in size
Method in brief: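 Antagonist-mode intracellular calcium assay: DOI (4 nM) added after 5 min compound pre-incubation at room temperature to dye-loaded HTR2A-CHO cells. Fluorescence followed for 3 min, sampled every second.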

[19] = molecular target: 5-hydroxytryptamine receptor 2A (Homo sapiens) (UniProt P28223); assay: 5-hydroxytryptamine receptor 2A (HTR2A) small molecule agonists, cell-based qHTS assay (AID 1963587); note: nearly all actives have a fitted effect of over 30% in size
Method in brief: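 HTR2A-CHO cells, plated 18 h at 37 C/5% CO2, dye-loaded 1 h at 37 C; compounds in DMSO added by pin tool (agonist mode). Intracellular calcium flux read as kinetic fluorescence on FDSS over 2 min at 1 s intervals.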

[20] = molecular target: Beta-2 adrenergic receptor (Homo sapiens) (UniProt P07550); assay: Adrenergic beta2 receptor (ADRB2) small molecule agonists, cell-based qHTS assay (AID 1963593);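 note: CHO cells stably overexpressing human ADRB2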
Method in brief: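 CHO cells stably over-expressing ADRB2 were plated overnight at 37C, then dosed with compounds plus a stimulation mix containing 100uM IBMX and 25uM Ro-20-1724 for 0.5hr at room temperature. cAMP was measured by HTRF competition, 1hr.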
% is set by controls: 0 for no effect and ±100 for the full control effect.

D(2) dopamine receptor (Homo sapiens), sequence (P14416 whole entry, looked up): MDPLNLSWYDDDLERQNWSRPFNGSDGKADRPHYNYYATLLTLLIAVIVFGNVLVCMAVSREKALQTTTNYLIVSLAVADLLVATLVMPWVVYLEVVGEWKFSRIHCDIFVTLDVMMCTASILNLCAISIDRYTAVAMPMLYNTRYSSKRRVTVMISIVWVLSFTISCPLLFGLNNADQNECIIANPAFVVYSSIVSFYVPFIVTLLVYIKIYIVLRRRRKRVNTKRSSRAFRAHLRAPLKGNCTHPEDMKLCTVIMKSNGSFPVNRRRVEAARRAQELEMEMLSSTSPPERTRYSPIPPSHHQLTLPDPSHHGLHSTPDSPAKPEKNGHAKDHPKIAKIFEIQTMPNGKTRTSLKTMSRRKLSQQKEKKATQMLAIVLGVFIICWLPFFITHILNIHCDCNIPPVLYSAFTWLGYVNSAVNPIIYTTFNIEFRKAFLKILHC
Muscarinic acetylcholine receptor M1 (Homo sapiens), sequence (P11229 whole entry, looked up): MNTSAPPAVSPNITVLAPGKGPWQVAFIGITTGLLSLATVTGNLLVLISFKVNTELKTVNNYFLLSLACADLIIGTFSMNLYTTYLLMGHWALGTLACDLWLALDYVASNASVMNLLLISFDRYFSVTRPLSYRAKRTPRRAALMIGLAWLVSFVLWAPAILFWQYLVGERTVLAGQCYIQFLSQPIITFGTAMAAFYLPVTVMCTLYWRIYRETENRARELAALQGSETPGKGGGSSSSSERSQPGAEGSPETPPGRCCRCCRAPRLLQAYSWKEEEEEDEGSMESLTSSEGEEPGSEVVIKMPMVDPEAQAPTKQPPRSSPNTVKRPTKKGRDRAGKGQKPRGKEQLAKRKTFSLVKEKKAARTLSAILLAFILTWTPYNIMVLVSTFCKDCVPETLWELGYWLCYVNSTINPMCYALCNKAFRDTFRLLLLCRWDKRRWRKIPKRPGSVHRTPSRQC
KiSS-1 receptor (Homo sapiens), sequence (Q969F8 whole entry, looked up): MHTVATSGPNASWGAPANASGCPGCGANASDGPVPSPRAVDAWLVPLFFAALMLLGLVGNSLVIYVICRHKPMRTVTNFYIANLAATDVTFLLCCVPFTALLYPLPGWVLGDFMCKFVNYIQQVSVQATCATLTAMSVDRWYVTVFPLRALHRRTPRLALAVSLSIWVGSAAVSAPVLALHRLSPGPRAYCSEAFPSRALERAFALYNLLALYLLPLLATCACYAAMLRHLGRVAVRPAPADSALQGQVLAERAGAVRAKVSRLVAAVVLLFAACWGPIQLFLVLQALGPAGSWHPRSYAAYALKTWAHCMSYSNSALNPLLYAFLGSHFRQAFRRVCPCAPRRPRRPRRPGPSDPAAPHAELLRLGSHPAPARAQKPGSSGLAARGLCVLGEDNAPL
5-hydroxytryptamine receptor 2A (Homo sapiens), sequence (P28223 whole entry, looked up): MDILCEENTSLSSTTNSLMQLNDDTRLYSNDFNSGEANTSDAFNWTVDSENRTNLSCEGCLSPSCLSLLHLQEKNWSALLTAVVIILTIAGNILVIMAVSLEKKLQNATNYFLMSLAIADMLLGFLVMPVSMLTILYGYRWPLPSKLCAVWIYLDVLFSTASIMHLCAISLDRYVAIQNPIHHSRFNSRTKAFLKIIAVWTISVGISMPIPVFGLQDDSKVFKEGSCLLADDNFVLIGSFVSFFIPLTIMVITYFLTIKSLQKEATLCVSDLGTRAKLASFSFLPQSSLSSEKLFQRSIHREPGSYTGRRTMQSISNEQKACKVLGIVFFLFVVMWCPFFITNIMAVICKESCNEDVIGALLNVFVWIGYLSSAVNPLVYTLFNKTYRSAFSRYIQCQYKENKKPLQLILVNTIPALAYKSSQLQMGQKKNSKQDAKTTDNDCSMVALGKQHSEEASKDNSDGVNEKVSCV
Beta-2 adrenergic receptor (Homo sapiens), sequence (P07550 whole entry, looked up): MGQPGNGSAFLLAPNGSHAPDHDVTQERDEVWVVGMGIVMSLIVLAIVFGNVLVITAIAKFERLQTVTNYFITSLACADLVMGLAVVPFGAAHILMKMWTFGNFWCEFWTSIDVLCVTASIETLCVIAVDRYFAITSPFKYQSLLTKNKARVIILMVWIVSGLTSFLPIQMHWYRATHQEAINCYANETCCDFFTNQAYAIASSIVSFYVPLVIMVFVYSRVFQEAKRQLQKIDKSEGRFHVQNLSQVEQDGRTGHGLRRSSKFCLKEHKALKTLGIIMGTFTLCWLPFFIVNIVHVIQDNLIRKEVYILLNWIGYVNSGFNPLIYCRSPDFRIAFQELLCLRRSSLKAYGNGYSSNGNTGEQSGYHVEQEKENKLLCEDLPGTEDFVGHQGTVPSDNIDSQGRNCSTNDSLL
Gonadotropin-releasing hormone receptor (Homo sapiens), sequence (P30968 whole entry, looked up): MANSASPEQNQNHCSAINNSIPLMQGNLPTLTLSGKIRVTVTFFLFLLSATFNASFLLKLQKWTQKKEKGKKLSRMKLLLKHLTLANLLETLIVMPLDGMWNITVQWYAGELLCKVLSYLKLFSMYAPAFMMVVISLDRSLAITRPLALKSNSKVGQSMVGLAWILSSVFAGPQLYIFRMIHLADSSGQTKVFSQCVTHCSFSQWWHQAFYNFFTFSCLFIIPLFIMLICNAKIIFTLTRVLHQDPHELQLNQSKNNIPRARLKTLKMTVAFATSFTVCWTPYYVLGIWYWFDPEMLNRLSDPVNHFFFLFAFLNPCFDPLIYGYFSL

C/C(=C(\CCOP(=O)(O)O)SC(=O)c1ccccc1)N(C=O)Cc1cnc(C)nc1N
inactive: activity, positive = activation [1] -0.129% [at 8.39 µM] | activity change [2] -0.163% [at 5.22 µM, stronger effect = higher value] | activation [3] -0.0907% [at 5.23 µM] | activation [4] -1.03% [at 5.99 µM] | activation [5] -4.95% [at 5.99 µM] | activity change, negative = cytotoxicity [6] 1.21% [at 5.99 µM] | activity change, negative = cytotoxicity [7] 1.33% [at 5.99 µM] | activity change, negative = cytotoxicity [8] 10.8% [at 5.99 µM] | activation [9] 1.46% [at 5.99 µM] | activity, negative = inhibition [10] 1.74% [at 5.58 µM] | activation [11] -0.572% [at 6.97 µM] | activation [12] 1.28% [at 8.39 µM] | activity change, negative = inhibition [13] 1.78% [at 8.39 µM] | activity change, negative = inhibition [14] 2.25% [at 8.39 µM] | activation [15] 3.76% [at 8.39 µM] | activity change, negative = inhibition [16] 2.34% [at 8.38 µM]

CCCCCCC(O)CO (stereo unspecified)
inactive: Potency [1] | outcome [17] | outcome [3] | Potency [4] | Potency [5] | Potency [6] | Potency [8] | Potency [9] | Potency [18] | Potency [19] | Potency [10] | Potency [11] | Potency [12] | Potency [13] | Potency [14] | Potency [15]

O=C(c1ccco1)N1CCNCC1
inactive: Potency [1] | Potency [2] | outcome [17] | Potency [4] | Potency [5] | Potency [7] | Potency [8] | Potency [9] | Potency [19] | Potency [10] | Potency [11] | Potency [12] | Potency [13] | Potency [14] | Potency [20] | Potency [15] | Potency [16]

Cc1ccc(/C=N/n2c(-c3ccccc3)csc2=S)cc1
inactive: Potency [1] | outcome [17] | outcome [3] | Potency [4] | Potency [5] | Potency [6] | Potency [7] | Potency [8] | Potency [9] | Potency [19] | Potency [11] | Potency [12] | Potency [13] | Potency [14] | Potency [15] | Potency [16]

CC(=O)N[C@@H](CCC(N)=O)C(=O)O
inactive: Potency [1] | outcome [17] | outcome [3] | Potency [4] | Potency [5] | Potency [6] | Potency [7] | Potency [8] | Potency [9] | Potency [19] | Potency [10] | Potency [11] | Potency [12] | Potency [13] | Potency [14] | Potency [16]
